Screening results: PubChem BioAssay, National Center for Advancing Translational Sciences (NCATS)
HSD17B inh = qHTS Assay for Inhibitors of HSD17B4, hydroxysteroid (17-beta) dehydrogenase 4; 3-hydroxyacyl-CoA dehydrogenase type-2 (Homo sapiens), Q99714; Potency, µM (top dose mostly 57.1 µM), for the others: at the top dose activity change, negative = inhibition, actives largely listed as inhibitors; hit rate 7.6% among 75,000; recombinant HSD17B10, NADH fluorescence kinetic;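 further: the protocol describes HADH2 (HSD17B10) and not the HSD17B4 of the title; potency means the concentration at half of the fitted maximal effect; on the % scale 0 is the no-effect control and ±100 the full control effect; nearly all actives have a fitted effect of over 70% in size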
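Enzyme plus compound, 15 min room temperature; substrate mix added (NAD+ 1 mM, beta-hydroxybutyryl-CoA 90 uM final); plates read kinetically for NADH fluorescence. HADH2 was His-tagged, E. coli-derived, 20 nM.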
HADH2 inhib = qHTS Assay for Inhibitors of HADH2 (Hydroxyacyl-Coenzyme A Dehydrogenase, Type II); recombinant HADH2, NADH fluorescence, beta-hydroxybutyryl-CoA; hit rate 3.4% among 73,000; Potency, µM (top dose mostly 57.1 µM), inactives show at the top dose activity change, negative = inhibition, most hits filed as inhibitors; AID 886, 2007; 3-hydroxyacyl-CoA dehydrogenase type-2 (Homo sapiens), Q99714; further: potency means the concentration at half of the fitted maximal effect; on the % scale 0 is the no-effect control and ±100 the full control effect; nearly all actives have a fitted effect of over 60% in size
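E. coli-expressed His-tagged HADH2 tested at 20 nM in alkaline Tris buffer (pH 9.0); oxidation of 90 uM beta-hydroxybutyryl-CoA with 1 mM NAD+ tracked fluorimetrically for 4 min.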
AID923 = qHTS Assay for Allosteric/Competitive Inhibitors of Caspase-1: Spectroscopic Profiling in AFC Spectral Region; AID 923, 2007; compound fluorescence, AFC spectral region (405/520 nm); Potency, µM (titrated, usually from 57.5 µM), without a hit: at the top dose fluorescence increase, most hits filed as activators; hit rate 1.1% among 75,000; further: potency means the concentration at half of the fitted maximal effect; 0% is about no effect
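Baseline compound fluorescence (AFC region, 405 nm ex/520 nm em) taken from the intercept of kinetic reads with 50 nM caspase-1 and 5 uM Ac-WEHD-AFC; normalized to an on-plate AFC standard curve; compounds titrated up to 57 uM.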
GBA mod = Glucocerebrosidase; Lysosomal acid glucosylceramidase (Homo sapiens), P04062; purified enzyme, resorufin glucoside fluorescence (screen aimed at inhibitors), 20 min; Potency, µM; hit rate 1.1% among 48,000; in the data active means potency below about 15 µM; inconclusive means mostly about 16 µM to 33 µM;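 further: potency means the concentration at half of the fitted maximal effect; the screen sought inhibitors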
Target sequence (P04062 whole entry, looked up): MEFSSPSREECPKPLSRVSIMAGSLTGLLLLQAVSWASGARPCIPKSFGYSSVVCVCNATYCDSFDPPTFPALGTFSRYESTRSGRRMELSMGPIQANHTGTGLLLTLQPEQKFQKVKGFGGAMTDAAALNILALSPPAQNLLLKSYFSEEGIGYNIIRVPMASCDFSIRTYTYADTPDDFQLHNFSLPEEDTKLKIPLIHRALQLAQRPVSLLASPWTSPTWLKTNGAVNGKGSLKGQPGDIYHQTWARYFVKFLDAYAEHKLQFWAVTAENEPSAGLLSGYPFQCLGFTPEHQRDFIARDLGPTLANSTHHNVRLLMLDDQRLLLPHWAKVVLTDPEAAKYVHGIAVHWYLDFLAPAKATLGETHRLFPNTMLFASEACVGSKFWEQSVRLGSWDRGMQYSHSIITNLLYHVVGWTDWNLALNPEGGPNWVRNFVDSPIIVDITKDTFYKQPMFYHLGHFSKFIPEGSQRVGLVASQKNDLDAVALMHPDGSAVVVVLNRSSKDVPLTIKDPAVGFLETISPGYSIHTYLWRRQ
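Compounds titrated against 0.2 nM normal enzyme, 30 uM resorufin beta-D-glucopyranoside substrate, citrate/phosphate buffer with taurocholate and tween-20, pH 5.9. Reaction ran 20 min at room temperature; fluorescence (Ex 548/Em 600) gave AC50.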
4MU fluor = qHTS Assay for Spectroscopic Profiling in 4-MU Spectral Region; compound autofluorescence, 340/450 nm, 4-MU equivalents; hits give high values; max dye-equivalent concentration, M; hit rate 11% among 59,000; in the data active means max dye-equivalent concentration above about 10 nM; inconclusive means mostly about 1.1 nM to 9.6 nM
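Intrinsic fluorescence at 340/450 nm (ex/em) was read after 15 min at room temperature in pH 8.0, 100 mM Tris. Each compound concentration expressed as 4-MU-equivalent concentration from a six-point 4-MU standard series on each plate.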
A350 fluor = qHTS Assay for Spectroscopic Profiling in A350 Spectral Region; Compound autofluorescence, 340/450 nm, Alexa 350 dye-equivalents; hits give high values; max dye-equivalent concentration, M; hit rate 11% among 59,000; in the data active means max dye-equivalent concentration above about 10 nM; inconclusive means mostly about 1.1 nM to 9.6 nM
An asterisk follows results filed as active; ! = not confirmed by another sample; [ ] = remark or other dose. Compounds with a hit are over-represented: about 13% of the library has one in this group of screens. Unless noted, the call rests on the fitted dose curve; in most records, active means well fitted curve in the direction sought with a large enough effect; inconclusive means small, poorly fitted or top-dose-only effect, or another doubt; inactive means no such curve, though single readings can be large; an effect the other way counts as inactive or inconclusive.

For Clc1ccc(C(Cl)(Cl)Cl)cc1Cl the results were HSD17B inh -6%, HADH2 inhib -3% and AID923 1%.
For CC(=O)C1=C(O)[C@@H]2[C@@H]3c4c[nH]c5cccc(c45)C[C@@H]3C(C)(C)N2C1=O the results were HSD17B inh inconclusive, HADH2 inhib 3% and AID923 10%.
Screening O=C1NC(=O)C2(Cc3c(nc4ccccn4c3=O)N3CCCCCC32)C(=O)N1Cc1ccccc1 (stereo not given) returned HSD17B inh -11%, HADH2 inhib -7%, AID923 1%, GBA mod >77, 4MU fluor inconclusive and A350 fluor inconclusive.
`O=c1[nH]c2ccccc2n1CCCN1CCC(n2c(=O)[nH]c3cc(Cl)ccc32)CC1` gave HSD17B inh -8%, HADH2 inhib -4%, AID923 -2%, 4MU fluor 1.7e-08M*! and A350 fluor 1.8e-08M*!.
For COc1cc2c(cc1OC)-c1c(OC)c(OC)cc3c1C(C2)N(C)CC3 (stereo not given) the results were HSD17B inh inconclusive, HADH2 inhib inconclusive and AID923 7%.
NC[C@@H](O)CSP(=O)(O)O was read as HSD17B inh 10%[11.4 µM], HADH2 inhib 6%[11.4 µM], AID923 4%[11.5 µM], 4MU fluor inactive and A350 fluor inactive.
Screening NC[C@@H](CC(=O)O)c1ccc(Cl)cc1 returned HSD17B inh 3%, HADH2 inhib 13%, AID923 0%, 4MU fluor 1.2e-08M*! and A350 fluor 1.6e-08M*!.
Screening COc1ccc(C[C@H]2c3cc(OC)c(OC)cc3CCN2C)cc1OC returned HSD17B inh -6%[25.6 µM], HADH2 inhib 6%, AID923 0%[25.7 µM], 4MU fluor 2e-08M*! and A350 fluor 1.7e-08M*!.
For CCOc1ccc(-c2cc(C(=O)N3CCC4(CC3)OCCO4)c3ccccc3n2)cc1 the results were HSD17B inh 7.9µM*, HADH2 inhib inconclusive, AID923 0%, 4MU fluor 1.7e-07M* and A350 fluor 1.7e-07M*.
`O=C(O)[C@H]1CCN1` gave HSD17B inh -2%, HADH2 inhib -18%, AID923 -1%, 4MU fluor inactive and A350 fluor inactive.
Screening CN(C)c1ccc(N(C)C)cc1 returned HSD17B inh -6%, HADH2 inhib 3.2µM* and AID923 2%.
Screening CCN(CC)c1ccc(N=Cc2c(O)n(-c3ccccc3C)c(=O)[nH]c2=O)cc1 returned 4MU fluor 1.6e-06M* and A350 fluor 1.7e-06M*.
For CC1=C(O)C(=O)C=C2C1=CC=C1[C@]2(C)CC[C@@]2(C)C3C[C@](C)(C(=O)O)CC[C@@]3(C)CC[C@@]12C (stereo not given in full) the results were HSD17B inh 5µM* and AID923 0%.
`C[C@@]12Cc3cnc(-c4ccccc4)nc3C[C@@H]1CC[C@@H]1[C@H]3CC[C@@](C)(O)[C@]3(C)CC[C@@H]12` gave HSD17B inh -4%[11.4 µM], HADH2 inhib -5%[11.4 µM], AID923 -1%[11.5 µM], 4MU fluor inactive and A350 fluor inactive.
Screening C=Cn1ccnc1P(=S)(c1ccc(N(C)C)cc1)c1nccn1C=C returned HSD17B inh -11%, HADH2 inhib 8%, AID923 -4%, GBA mod >77, 4MU fluor inactive and A350 fluor inactive.
Screening COC(=O)[C@]1(C)CC[C@@]2(C)CC[C@@]3(C)C4=CCc5c(cc(O)c(O)c5C)[C@]4(C)CC[C@@]3(C)C2C1 (stereo not given in full) returned HSD17B inh -9% and AID923 -2%.
NCC(CC(=O)O)c1ccc(Cl)cc1 (stereo not given) was read as HSD17B inh 10%, HADH2 inhib 3%, AID923 -1%, GBA mod >77, 4MU fluor inactive and A350 fluor inactive.
For CN1C(=O)N(C)C(=O)C2(Cc3c(nc4ccccn4c3=O)N3CCC(Cc4ccccc4)CC32)C1=O (stereo not given) the results were HSD17B inh 69%, HADH2 inhib 6%, AID923 0%, GBA mod 13*, 4MU fluor 1.3e-07M* and A350 fluor 1.5e-07M*.
For CCCCn1c(O)c(C(C)=NC(C)c2ccccc2)c(=O)[nH]c1=O (stereo not given) the results were HSD17B inh -4%, HADH2 inhib 2%, AID923 0%, GBA mod >77, 4MU fluor inactive and A350 fluor inconclusive.
Screening CCOC(=O)c1ccc2[nH]c(-c3ccc(S(=O)(=O)F)cc3)cc(=O)c2c1 returned HSD17B inh 2%[11.4 µM], HADH2 inhib 1%[11.4 µM], AID923 1%[11.5 µM], 4MU fluor 2.8e-08M* and A350 fluor 3.1e-08M*.
c1ccc2c(c1)[nH]c1ccccc12 was read as HSD17B inh inconclusive, HADH2 inhib 25µM* and AID923 3%.
Screening Clc1cccc(N2CCNCC2)c1 returned HSD17B inh 12%, HADH2 inhib -2%, AID923 -2%, 4MU fluor inactive and A350 fluor inactive.
For CN1C2CCC1CC(OC(=O)CCN1CCCC1)C2 (stereo not given) the results were HSD17B inh 15%, HADH2 inhib 4%, AID923 -2%, GBA mod >77, 4MU fluor 5.8e-08M* and A350 fluor 6.7e-08M*.
`CC(C)Cc1[nH]c(=O)c(C#N)c2c1CCC2` gave 4MU fluor 1.4e-08M* and A350 fluor 1.7e-08M*.
For Oc1ccccc1O the results were HSD17B inh inconclusive, HADH2 inhib 2.5µM*, AID923 1%, 4MU fluor inactive and A350 fluor inactive.
`CCCCn1c(O)c(C(C)=NCCc2ccccc2)c(=O)[nH]c1=O` gave HSD17B inh -14%, HADH2 inhib -5%, AID923 0%, GBA mod >77, 4MU fluor inconclusive and A350 fluor 1e-08M*.
Screening CCN1C[C@]2(C)CC[C@@H](O)[C@]34[C@@H]5CC6[C@@H](OC)C[C@@](O)([C@H]5[C@@H]6O)[C@@H](C[C@@H]23)[C@H]14 returned HSD17B inh 2%, HADH2 inhib -11%, AID923 -4%, 4MU fluor inconclusive and A350 fluor inconclusive.
For Clc1cncc(N2CCNCC2)n1 the results were HSD17B inh 40µM*, HADH2 inhib -4% and AID923 4%.
